Compounds without any hit were thinned out: in the full panel of roughly 83,000, 20% have a hit.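 Assay: single dose, 48 h. Readout: percent growth (0 = no net growth; negative = cell death). Active: <10.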 A number with no mark means an inactive call. Calls of active or inactive are those of the source.
How the values were obtained:
Assay in all cases: NCI-60 one-dose screen, 48 h (100 = growth as untreated, 0 = no growth, -100 = all killed)
Conditions in all cases: 10 µM unless noted
[1] = test system: NCI-H23 lung
[2] = test system: NCI-H226 lung
[3] = test system: NCI-H322M lung
[4] = test system: HOP-62 NSCLC
[5] = test system: NCI-H460 lung
[6] = test system: HOP-92 NSCLC
[7] = test system: NCI-H522 lung
[8] = test system: A549/ATCC NSCLC
[9] = test system: 786-0 renal
[10] = test system: COLO 205 colon
[11] = test system: DU-145 prostate
[12] = test system: K-562 leukemia
[13] = test system: MALME-3M melanoma
[14] = test system: MDA-MB-231 breast
[15] = test system: RXF 393 renal
[16] = test system: SF-268 CNS
[17] = test system: SF-295 CNS
[18] = test system: SF-539 CNS
[19] = test system: UACC-257 melanoma
[20] = test system: M14 melanoma

SMILES | growth [1] | growth [2] | growth [3] | growth [4] | growth [5] | growth [6] | growth [7] | growth [8] | growth [9] | growth [10] | growth [11] | growth [12] | growth [13] | growth [14] | growth [15] | growth [16] | growth [17] | growth [18] | growth [19] | growth [20]
COc1cc(-c2csc(NC(=O)c3ccc(N4CCOCC4)c(C(F)(F)F)c3)n2)cc(OC)c1OC | 15.7% | 41.6% | 70.3% | 34.2% | 46.2% | 57.6% | 14.3% | 31.9% | 37% | 18.9% | 53.4% | 18.9% | 29.3% | 71.4% | 62% | 40% | 21.9% | 49.6% | 26.6% | 12.9%
COc1cc(C2CC(c3ccc(Nc4nc(Nc5ccc(Cl)cc5)nc(Nc5ccc(Cl)cc5)n4)cc3)=NN2C(C)=O)cc(OC)c1OC (configuration not stated) | 83.3% | 104% | 106% | 105% | 106% | -3.51% (active) | 86.8% | 91.1% | 90.6% | 97.9% | 115% | 73.5% | 99.2% | 102% | 92.4% | 106% | 102% | 98.7% | 103% | 102%
O=C(CSc1nnc(-c2cnccn2)n1-c1ccccc1)c1ccc(Cl)cc1 | 108% | 104% | 95.5% | 97.7% | 103% | 81.4% | 95.3% | 91.7% | 95.1% | 99.6% | 105% | 91.1% | 105% | 99.8% | 114% | 104% | 99.3% | 103% | 96% | 102%
CCN(CC)S(=O)(=O)c1ccc(S(=O)(=O)N2CCC[C@@H](C(=O)N3CCN(c4nc(C(C)C)no4)CC3)C2)cc1 | 50% | 82.1% | 88.7% | 66.8% | 70.8% | 77.1% | 60.2% | 67.1% | 89.6% | 102% | 62.6% | 30.9% | 85.3% | 81.3% | 64.5% | 69% | 52.8% | 74.3% | 45.1% | 78.8%
Cc1nc2sc(C(=O)Nc3cccc4ccccc34)c(N)c2cc1C(O)c1ccccc1 (configuration not stated) | 7.51% (active) | 46.1% | 51.4% | 20.4% | 0.274% (active) | 34% | -25.3% (active) | 9.88% (active) | 16.1% | -58.2% (active) | 5.38% (active) | 4.79% (active) | 46.9% | 17.1% | 36.2% | 23.5% | 10.2% | -7.12% (active) | 51.6% | 7.59% (active)
Cc1ccc(C2=Nc3c(N)ncnc3NC(c3cccc(Nc4ccnc5cc(C(F)(F)F)ccc45)c3)C2)cc1 (configuration not stated) | 44.3% | 59.8% | 67.2% | 41.1% | 21.2% | 2.86% (active) | 30.6% | 24.6% | 42.6% | 9.89% (active) | 64.9% | 5.65% (active) | 35.3% | 29.6% | 0.783% (active) | 40.1% | 25% | 56.1% | 51.7% | 16%
Cc1ccc2c(n1)C(=O)C(Br)=C(CC(C)C)C2=O | 98.6% | 97.2% | 96.5% | 97.1% | 105% | 80.4% | 67.7% | 90.8% | 96.3% | 78.5% | 109% | 33.8% | 99.7% | 91.4% | 102% | 96.2% | 102% | 97.7% | 85.1% | 102%
CCSc1oc(-c2ccccc2)nc1[P+](c1ccccc1)(c1ccccc1)c1ccccc1 | -11.8% (active) | -2.47% (active) | -6.18% (active) | 0.275% (active) | 0.695% (active) | -27.9% (active) | -20.3% (active) | 9.29% (active) | 13.4% | -45.5% (active) | 11.1% | 7.15% (active) | -25% (active) | -12.8% (active) | 0.296% (active) | 14.1% | -4.41% (active) | 14.6% | 7.79% (active) | 7.57% (active)
CCC(C(=O)[C@@H](C)[C@@H](O)[C@H](C)[C@@H]1O[C@@H]([C@@H](CC)C(=O)ONC(=O)c2ccccc2)CC[C@@H]1C)[C@H]1O[C@]2(C=CC(=O)[C@]3(CC[C@@](C)([C@H]4CC[C@](O)(CC)[C@H](C)O4)O3)O2)[C@H](C)C[C@@H]1C (some centres not stated) | -49.7% (active) | 42% | 37.4% | 26.5% | -57.8% (active) | -62.2% (active) | -25.9% (active) | -19.6% (active) | 9.1% (active) | -26% (active) | -13% (active) | -6.87% (active) | -24.7% (active) | -53.2% (active) | -6.41% (active) | 28.4% | 1.07% (active) | -62.8% (active) | 32% | 21.1%
O=C(CN1CCCCC1)Nc1nc(-c2cc3ccccc3oc2=O)cs1 | 109% | 88.3% | 93.9% | 96.2% | 103% | 98.7% | 93.6% | 102% | 95.4% | 116% | 106% | 90.9% | 103% | 103% | 100% | 94.1% | 102% | 103% | 102% | 107%
CCOc1ccccc1Cn1ccnc1CCc1c(Cl)c(O)cc(O)c1C(=O)OC |  | 102% | 83% | 85.9% | 104% | 90.4% | 76.2% | 87.7% | 101% | 102% | 104% | 94.7% | 91.8% | 96.7% | 108% | 102% | 95.2% | 103% | 93.7% | 95.2%
COc1ccc(/C=N\Nc2nc(SCCC(C)C)nc(-c3ccc(OC)cc3)c2C#N)cc1 |  | 88.9% | 80.8% | 18.4% | 13.9% | 63.2% | 60.5% | 70.9% | -2.8% (active) | 68% | 72.8% | 82% | 64.6% | 77.6% | 80.5% | 78.9% | 17.4% | 24.6% | 91.6% | 87.6%
CC(=O)N1N=C(c2ccc(Nc3nc(Nc4ccccc4)nc(Nc4ccccc4)n3)cc2)CC1c1cccc([N+](=O)[O-])c1 (configuration not stated) |  | 113% | 96.2% | 78.8% | 107% | 56.8% | 104% | 93.3% | 89.9% | 88.1% | 102% | 80.8% | 136% | 73.7% | -0.925% (active) | 109% | 104% | 89.8% | 92.3% | 94.8%
